Screens deposited in PubChem by several laboratories.
Beta cell apopt: beta cell apoptosis inhibition. 0.8% of 300,000 active. protection from apoptosis, % (test concentration not listed). INS-1E cytokine-induced death, ATP luminescence, 48 h; percent of positive-control rescue, neutral wells zero;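 active means Every replicate reaches about 75%, or at least half do and their mean reaches it too, limit read from the data; inconclusive means At least half of replicates reach the limit but their mean does not; inactive means Under half of replicates reach the limit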;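 further: higher means more ATP so stronger rescue from cytokine killing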
Mdm2-MdmX inh: inhibitors of human Mdm2/MdmX interaction | 3% of 330,000 active | inhibition, % at 8 µM | SaOS-2 split-luciferase Mdm2/MdmX complementation, luminescence;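 active means inhibition of at least 50% at 8 µM in the primary screen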
A1 inh: inhibitors of the anti-apoptotic protein A1, read as caspase activation; MEF A1-2A-BIM cells, Caspase-Glo 3/7 luminescence, 3 h; percent of clofoctol response, vehicle zero; caspase activation, % (no concentration beside the values); 0.066% of 330,000 active;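 active means over half of replicate activation scores above 10%, or exactly half above 10 with the replicate mean above 10; inconclusive means replicate mean below 10 yet half the replicates above 10; inactive means over half of replicates below 10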
Jurkat NFkB inh: inhibitors of the PMA/ionomycin-induced NF-kB reporter in Jurkat cells; PMA/ionomycin-induced NF-kB luciferase reporter, luminescence; AID 435003; 0.53% of 330,000 active; inhibition, % at 4 µM; in the data active means inhibition above about 50%
NTR1 ag: activates human neurotensin receptor 1 | P30989 | 0.17% of 330,000 active | NTR1-U2OS beta-arrestin-GFP spot imaging, agonist mode | activation, % at 20 µM;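 active means activation at or above 40% of the spot to cytoplasm intensity ratio, with at least 20 cells analyzed; inconclusive means wells under 20 cells, flagged as cytotoxic or low count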
697 NFkB inh: lowers PMA/ionomycin-induced NF-kB signal in 697 B cells. 697 B-cell NF-kB luciferase reporter, 16 h. inhibition, % at 4 µM. 0.33% of 330,000 active. AID 435022; in the data active means inhibition above about 35%
Mdm2-MdmX conf: confirmation of human Mdm2/MdmX interaction inhibitors. 55% of 10,000 active. Mdm2-MdmX binding, luminescent assay. inhibition, % at 8 µM. AID 489028. shares compounds with Mdm2-MdmX inh; in the data active means inhibition above about 40%
Full FLuc ctr: full-length luciferase inhibition in Mdm2/MdmX counter-screen; shares compounds with Mdm2-MdmX inh; SaOS-2 full-length luciferase counterscreen, luminescence; inhibition, % at 8 µM; 77% of 6,200 active; AID 504607;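 active means mean inhibition at 8 µM reaching about 37%, which flags the compound as non-specific, limit read from the data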;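 further: p53-null SaOS-2 cells with luciferase driven by a doxycycline-inducible promoter; compound on cells about two nights before reading with doxycycline added after day one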
Of the large screens only hits and unclear results are named; the others gave an inactive call (follow-up assays come after a bar, where shown); ! = not confirmed by another sample. Shown are actives, neighbours in structure and some others; about 3.8% of the full set was active somewhere.

CCOc1cc(CNCCO)cc(Br)c1OCc1ccc(Cl)cc1	Mdm2-MdmX inh 80 | Mdm2-MdmX conf inactive
O=C(CCl)NCc1cc(-c2ccc(Cl)cc2)no1	Mdm2-MdmX inh 73 | Mdm2-MdmX conf inactive | Full FLuc ctr 66
CS(=O)(=O)N1CCC(Oc2cccc(C(=O)NCCCC3CCCC3)c2)CC1	none
O=C(Cn1ncc(Cl)c(Cl)c1=O)Nc1ccc2c(c1)OCO2	Mdm2-MdmX inh 100 | Mdm2-MdmX conf 83 | Full FLuc ctr 57
Cc1ccnc(NC(=O)CCC(=O)N(CC(=O)NC(C)(C)C)c2ccc3c(c2)OCO3)c1	none
CC1CCN(CC2C(=O)O[C@@H]3C[C@@]4(C)CCC[C@H](C)C4=C[C@H]23)CC(C)(C)C1 (some centres undefined)	Mdm2-MdmX inh 65 | Mdm2-MdmX conf 43 | Full FLuc ctr 44
CC1CCc2nc(N)c(C#N)c(-c3cccnc3)c2C1 (centres undefined)	Mdm2-MdmX inh 84 | Mdm2-MdmX conf 79 | Full FLuc ctr inactive
CC[C@@H](C)[C@H](CN[C@H](CNC)C(C)C)NC[C@@H](C)c1ccc(CC(C)C)cc1	Mdm2-MdmX inh 98 | Mdm2-MdmX conf 100 | Full FLuc ctr 52
COc1ccc(C)cc1Nc1n[n+](-c2ccccc2)c(-c2c(Cl)cccc2Cl)s1	Beta cell apopt 99.0, Mdm2-MdmX inh 95.3 | Mdm2-MdmX conf 89.0 | Full FLuc ctr 54.6
COc1cc(C(=O)Nc2ccc3nc(N4CCN(C)CC4)cc(C)c3c2)cc(OC)c1OC	Mdm2-MdmX inh 53 | Mdm2-MdmX conf inactive
O=C(C1CCCN(c2ncnc3c2nc2n3CCCCC2)C1)N1CCN(c2ccccc2)CC1 (centres undefined)	none
COc1cc(C(=O)Oc2ccccc2/C=N/NC(=O)c2ccc(Cl)cc2Cl)cc(OC)c1OC	Beta cell apopt 92.1, Mdm2-MdmX inh 55.8 | Mdm2-MdmX conf inactive
COc1ccc(C(=O)N/N=C(/C)c2cccc(NC(=O)c3ccccc3F)c2)cc1	Mdm2-MdmX inh 53 | Mdm2-MdmX conf inactive
Cc1cccc(NC(=S)NCCC(c2ccccc2)c2ccccc2)c1	Mdm2-MdmX inh 53.2 | Mdm2-MdmX conf inactive
O=c1cc(-c2ccccc2Cl)oc2c(NS(=O)(=O)c3cc(Cl)cc(Cl)c3O)ccc(O)c12	Mdm2-MdmX inh 97.6 | Mdm2-MdmX conf 83.2 | Full FLuc ctr 42.8
C=C(CCC(=O)c1ccccc1)C(=O)c1ccccc1	none (no result: Mdm2-MdmX inh, Jurkat NFkB inh, NTR1 ag, 697 NFkB inh)
O=C(Nc1ccccc1C(=O)O)/C(=C/c1ccc(Cl)cc1Cl)NC(=O)c1ccco1	none
COc1ccc(C23CC4CC(CC(C(=O)O)(C4)C2)C3)c(F)c1	none
CC[C@H](C)C(=O)O[C@H]1C[C@@H](C)C=C2C=C[C@H](C)[C@H](CC[C@@H]3C[C@@H](O)CC(=O)O3)[C@H]21	Mdm2-MdmX inh 52.7! | Mdm2-MdmX conf inactive
O=C(NCCCN1CCOCC1)c1ccc(-n2nc(C(F)(F)F)cc2-c2cccs2)cc1	Mdm2-MdmX inh 76.6 | Mdm2-MdmX conf inactive
COc1cccc(Nc2nc(NCCO)c3ccccc3n2)c1	Mdm2-MdmX inh 65.4 | Mdm2-MdmX conf 62.0 | Full FLuc ctr inactive
CCCCNc1ncnc2sc3c(c12)CCN(CCC)C3	none
Cc1cc(C(C)(C)C)cc(C)c1Cn1c2[n+](c3ccc(C(F)(F)F)cc31)CCCCC2	Beta cell apopt 86.4, Mdm2-MdmX inh 72.0 | Mdm2-MdmX conf 47.8 | Full FLuc ctr 49.6
CC(=O)N1N=C(c2cccc(Cl)c2)OC1c1cccc([N+](=O)[O-])c1 (centres undefined)	Mdm2-MdmX inh 65 | Mdm2-MdmX conf inactive
COc1ccc(C)cc1Nc1n[n+](C)c(-c2ccc(O)cc2O)s1	none
O=C(O)CCC(=O)N1CCN(S(=O)(=O)c2ccc3ccccc3c2)CC1	none (no result: Beta cell apopt)
CC1(C)CC(=O)C2=C(C1)NC(SCC(=O)Nc1ccccc1)=C(C#N)C21CCCCC1	none
NC(=O)c1sc2nc3c(c(-c4ccc(Cl)cc4)c2c1N)CCCC3	none
